AMA1-RON2 inh – inhibitors of Plasmodium falciparum AMA1-RON2 interaction; AlphaScreen AMA1-biotinylated RON2 peptide binding; 0.2% of 360,000 active; Potency, µM (titrated, usually from 58.2 µM), without a hit: at the top dose activity change, negative = inhibition, hits mostly inhibitors; AID 720542;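 further: 0% = vehicle wells and -100% = peptide control; nearly all actives have a fitted effect of over 45% in size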
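AMA1 (3D7) with his tag at 25 nM final met compounds first, then biotinylated RON2 peptide at 25 nM; detection used donor plus acceptor beads, 10 µg/mL apiece, read by AlphaScreen after 30 min at room temperature.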
Pf growth 96h – inhibits malaria parasite growth, 96 h. AID 504834. P. falciparum luciferase reporter growth, 96 h. Potency, µM (series often up to 28.7 µM), without a hit: top-dose activity change, negative = inhibition, usual class: inhibitors. 6.9% of 320,000 active
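Infected RBCs, 2% Hct / 0.05% parasitemia final; luciferase-reporter P. falciparum; cpd 96 h, 37 C, 5% CO2; luciferase detection reagent; luminescence.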
Pf growth 48h – P. falciparum growth inhibition at 48 hours (one generation) | 5.9% of 310,000 active | Potency, µM (titrated, usually from 28.7 µM), without a hit: top-dose activity change, negative = inhibition, most hits filed as inhibitors | P. falciparum luciferase growth in erythrocytes, 48 h | AID 504832
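Read-out is firefly luciferase luminescence from an integrated reporter in P. falciparum, so falling signal marks reduced parasite growth. Infected erythrocytes were at 2% hematocrit and 0.1% parasitemia (final) in Albumax-supplemented RPMI 1640.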
HCV inhibitor – blocks hepatitis C virus; 3.4% of 340,000 active; Huh7.5.1 HCVcc-Cre infection, luciferase reporter, 44 h; Potency, µM (highest dose often 41.8 µM), for inactives: at the top dose activity change, negative = inhibition, most hits filed as inhibitors; AID 651820
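Compounds are dispensed onto cells plated 4 h earlier at 1,000 per well, with HCVcc-Cre virus (about 0.5 moi) added next. Following 44 h of culture, luminescent signal is measured for 15 sec after 15 min with substrate at room temperature.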
Numbers without * were called inactive; i = inactive; ? = inconclusive; . = not tested or not shown; [ ] = dose if it differs, or a comment. Most compounds without a hit are left out; they make up all but 11% or so of the library. The call rests on the fitted dose curve; in most records, active means well fitted curve in the direction sought with a large enough effect; inconclusive means small, poorly fitted or top-dose-only effect, or another doubt; inactive means no such curve, though single readings can be large; an effect the other way counts as inactive or inconclusive. Unless noted, on the % scale 0 is the no-effect control and ±100 the full control effect; potency means the concentration at half of the fitted maximal effect.

SMILES | AMA1-RON2 inh | Pf growth 96h | Pf growth 48h | HCV inhibitor
COc1ccccc1C=NN=Cc1ccccc1OC | -12% | . | . | 27%
CCN1CCN=C1Nc1ccccc1 | 5% | 63% | 3% | 8%
O=C(c1cnn(-c2ccccc2)c1)c1cc(F)ccc1O | 2% | 73% | . | -12%
CC[C@@]1(C(=O)OC)N[C@H](CN(C)C(=O)COC)[C@@H]2C(=O)N(Cc3ccccc3)C(=O)[C@@H]21 | 3% | . | . | ?
C/C(=N\NC(=O)Cn1c(-c2ccccn2)nc2ccccc21)c1ccccc1 | 4% | 28% | -17% | ?
COc1cc(/C=C/C(=O)c2ccc(O)cc2)ccc1OCC#N | 17% | ? | 13µM* | ?
CC(C(=O)NC1CCCC1)N(C(=O)c1ccc(-c2ccccc2)[nH]1)c1ccccc1F (centres undefined) | -28% | ? | 13µM* | -49%
O=C(NNC1=Nc2ccccc2SC1)c1ccc(Cl)cc1 | 72% | ? | ? | ?
CCOC(=O)N1C/C(=C\c2ccccc2)C(=O)/C(=C/c2ccccc2)C1 | -5% | ? | 4.7µM* | 8%
CCOC(=O)C1(CCc2ccccc2)CCN(Cc2c(O)cccc2OC)CC1 | -10% | 31% | 0.26µM* | ?
N#CC(C#N)=C1NC(N)=C(C#N)C(c2ccccc2)=C1C#N | . | 24% | . | .
O=C(NCc1ccncc1)/C(=N/O)c1ccccc1 | 15% | 10µM* | 30% | 9%
COc1cc2c(cc1OC)C(C(=O)O)C(c1ccc(C)o1)N(C)C2=O (centres undefined) | -16% | 13µM* | 33% | 5%
CC[n+]1c(SC)ccc2cc(OC)ccc21 | -15% | -2% | 0.74µM* | 4%
COCCN(CCOc1cc(C)cc(C)c1)Cc1ccc(Cl)cc1 | 13% | ? | ? | 6%
CCN(c1ccc(NC(=O)COC(=O)C(C)N=C2NS(=O)(=O)c3ccccc32)cc1)C(C)C (centres undefined) | -28% | 6% | 31% | -2%
COc1cc(NC(=O)c2cccnc2Sc2ccc(C)c(C)c2)cc(OC)c1OC | 9%[11.6 µM] | 10µM* | ? | 0%
CCCC(=O)NC(c1ccc(Cl)cc1Cl)c1ccc2cccnc2c1O (centres undefined) | 82% | 17% | ? | ?
O=C(COCc1cc(-c2ccc3c(c2)OCO3)on1)N1CCN(c2ccccc2)CC1 | -19% | 10µM* | -12% | 18%
CN(CC(=O)Nc1ccc(Cl)c(Cl)c1)Cc1nnc(-c2ccc(F)cc2)o1 | 32% | 17% | -3% | 5%
CC(=O)Nc1ccc2nc(C3CC3)n(Cc3ccc(Cl)cc3)c(=O)c2c1 | 5% | 36% | 127% | ?
Cc1ccccc1C(=O)NC(C(=O)Nc1nc2c(s1)CCCC2)C(C)C (centres undefined) | 10% | 4.7µM* | ? | -1%
COc1ccc(Nc2nc(N3CCOCC3)nc(N3CCOCC3)n2)cc1 | 5% | -21% | 0% | ?
C=CCN1C(=O)c2ccc(C(=O)N3CCN(S(=O)(=O)c4cccc(Cl)c4)CC3)cc2C1=O | 6% | 13µM* | 10µM* | -5%
CN(CC(=O)Nc1ccc(F)c(F)c1F)c1cnccn1 | . | ? | 13µM* | .
SMILES | AMA1-RON2 inh | Pf growth 96h | Pf growth 48h | HCV inhibitor
Cc1csc(NC(=O)CSc2sc3c(O)cc(=O)[nH]c3c2C#N)n1 | ? | 2.1µM* | 28% | 6%
OC(c1ccc(F)c(F)c1)c1nc(-c2cc(F)cc(F)c2)cs1 (centres undefined) | 11% | . | . | .
Cc1cccc(NC(=S)NC(=O)c2ccco2)c1C | 12% | 11% | 38% | -5%
COc1ccc(-c2cc(C(F)(F)F)n3nc(C(=O)NCc4ccco4)cc3n2)cc1 | 5% | ? | 9.3µM* | ?
CC(=O)N/C(=C\c1ccccc1)C(=O)OCc1cccc(S(=O)(=O)N(C)C)c1 | -5% | ? | ? | ?
CC1CCC(NC(=O)c2cc3c(s2)CS(=O)(=O)C3)CC1 (centres undefined) | 18% | 12µM* | -9% | 12%
Cc1ccc(C(=O)N/C(=C\c2ccccc2)C(=O)NCCCn2ccnc2)cc1 | -18% | 6% | -7% | 10%
CC(C)c1ccc(S(=O)(=O)NC2CCS(=O)(=O)C2)cc1 (centres undefined) | 0% | 34% | 7% | -6%
OCCN1CCN(Cc2cc(Br)cc(Br)c2O)CC1 | 43% | 5% | 0% | 9%
COc1cc(/C=C/C(=O)OCC(=O)NCCc2ccc(S(N)(=O)=O)cc2)ccc1OCC#N | -4% | -33% | -22% | ?
Cc1ccc(-c2ccc(=O)n(Cc3c(F)cccc3Cl)n2)cc1 | -4% | 5% | 13µM* | ?
COc1ccc(NC(=O)c2ccc(CNc3c(NC4CCCCC4)c(=O)c3=O)cc2)cc1OC | 0% | 15µM* | . | -10%
O=C(CSc1nncs1)Nc1nnc(-c2ccccc2)o1 | -9% | 12% | 0% | 30%
CCCCCOC(=O)C1[C@H]2C(=O)N(Cc3cccs3)C[C@]23C=C[C@H]1O3 (some centres undefined) | 2% | ? | . | 16%
CC(=O)Nc1ccc(NC(=O)C(C)OC(=O)c2ccccc2NS(=O)(=O)c2cccs2)cc1 (centres undefined) | -3% | ? | -5% | -17%
O=C(N/N=C/c1cc([N+](=O)[O-])ccc1O)C12CC3CC(CC(C3)C1)C2 | 90% | 34% | 8.3µM* | ?
CC(SCc1ccccc1)C(=O)Nc1ccc(F)cc1 (centres undefined) | -6% | ? | ? | -3%
COc1ccc(S(=O)(=O)N(Cc2ccccc2)c2ccccc2C(=O)Nc2ccccc2C(=O)NCc2ccco2)cc1 | -15% | i | 13µM* | ?
CC(C)c1ccc(CN(C)CC(O)c2ccccc2)cc1 (centres undefined) | 7% | 9.3µM* | 2.6µM* | 3%
c1ccc(-c2nnnn2-c2ccccn2)cc1 | -2% | . | . | -1%
CC(=O)Nc1ccc(OC(=O)c2cc3ccccc3oc2=O)cc1 | 1% | 12µM* | 19% | 5%
Cc1nc2ccccc2n1Cc1ccccc1 | 10% | ? | -1% | ?
O=C(NNC1=Nc2ccccc2SC1)c1ccc(F)cc1 | 59% | ? | 10µM* | ?
CC(C)c1nc(SCc2c(F)cccc2Cl)c2c(=O)n(C)c(=O)n(C)c2n1 | -1% | ? | ? | ?
CO[C@H]1/C=C/O[C@@]2(C)Oc3c(C)c(O)c4c(O)c(c(C=NN5CCN(C)CC5)c(O)c4c3C2=O)NC(=O)/C(C)=C\C=C\[C@H](C)[C@H](O)[C@@H](C)[C@@H](O)[C@@H](C)[C@H](OC(C)=O)[C@@H]1C | -1% | ? | 1.2µM* | 2%
